Source: PubChem
Many of the other results were omitted from the sample, so hits are more common in it than they were.
Pf Dd2 inh: Plasmodium falciparum Dd2 growth inhibition; P. falciparum Dd2 growth, SYBR Green, 72 h; Potency, µM (series often up to 28.9 µM), most hits filed as inhibitors; 120,000 compounds, 4.3% hits; active means well fitted inhibition curve with a large enough effect; further: nearly all actives have a fitted effect of over 65% in size
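Readout: SYBR Green fluorescence, 485 nm excitation, 535 nm emission, after ~16 h lysis at 37C. Before that, Dd2-infected red cells (2.5% hematocrit) grew 72 h with compound, 29 uM top final concentration.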
Numbers stand for hits; – = inactive; [ ] = another dose, or the depositor's remark.

SMILES	Pf Dd2 inh
COCCc1noc(C2CN(C(=O)C(C)C)C2)n1	–
OCCC1CN(Cc2cc3c(cc2Cl)OCO3)CCN1Cc1ccccc1F (centres undefined)	–
COc1ccc(C2=NOC3(CCN(C(=O)c4ccccc4OC)C3)C2)cc1 (centres undefined)	–
COCCNC(=O)[C@@H]1C[C@H](Oc2cccnc2)CN1C(=O)c1ccc(OC)c(F)c1	–
O=c1c2cn[nH]c2nc(SCc2cccc(Br)c2)n1-c1ccc(Cl)cc1	–
CCOc1ccc(-c2cc3c(=O)n(CC(O)c4ccc(C(C)C)cc4)ccn3n2)cc1 (centres undefined)	–
COc1ccc(C(=O)N[C@@H]2CN(c3ncccn3)C[C@H]2CN(C)C)c(OC)n1	–
O=C(N[C@H]1CCN2C(=O)N(c3cccc4nsnc34)C(=O)[C@@H]2C1)c1ccc(F)c(Cl)c1	–
CCOc1cc2c(cc1OCC)C(CC(=O)O)N(C(=O)Nc1ccccc1C(F)(F)F)CC2 (centres undefined)	–
COc1cccc(C(=O)N2C3CCCC2CC(=O)C3)c1	–
O=C(NC1CC1)c1ccccc1OC1CN(Cc2ccc(F)cc2F)C1	–
O=C1CC(c2noc(Cc3c(F)cccc3Cl)n2)CN1C1CCCCC1 (centres undefined)	–
CCN(CC1CCCN(CCc2cccc(OC)c2)C1)C(=O)c1cc(C)no1 (centres undefined)	10µM
Cc1cccc(OCC(=O)N(Cc2ccc(C(C)(C)C)cc2)Cc2ccco2)c1	11µM
FC(F)Oc1ccccc1CN1CCCC12CCN(c1ncccn1)CC2	–
COc1ccccc1-c1nc(C(=O)N(C)C)n2ccncc12	–
Cc1ccccc1Cn1c(=O)n(CC2CCC(C(=O)N3CCC(C)CC3)CC2)c(=O)c2sccc21 (centres undefined)	11µM
O=C(Cc1ccc(Cl)cc1)N1C[C@@H](CO)[C@H](c2ccccn2)C1	–
O=C(CCNc1c(-c2cccc(F)c2)nc2cnccn12)NCc1ccc(Cl)cc1	–
O=S(=O)(c1ccc(C(F)(F)F)cc1)N1CC(c2nc(-c3ccncc3)no2)C1	–
Cc1cc(COc2ccccc2)oc1C(=O)N[C@@H]1CCOC[C@H]1OCCO	–
CC(=O)C1=C(c2ccc(Cl)c(Cl)c2)N(C(C)=O)n2cnnc2S1	1.1µM
O=C([C@@H]1C[C@H](Oc2cccnc2)CN1C(=O)c1ccccn1)N1CCCC1	–
O=C(CC1COCCN1)N1CCC2(CCC(=O)N(CCc3ccccc3)C2)CC1 (centres undefined)	–
CC(C)N1CCC(N2CCCC(N3CCN(c4cccc(C(F)(F)F)c4)CC3)C2)CC1 (centres undefined)	14µM
SMILES	Pf Dd2 inh
O=C(NC[C@H]1OC[C@@H](NC2CCCC2)[C@@H]1O)C1CCCC1	–
COc1cc(OC)cc(C(=O)NCC2CCCN(Cc3cnn(C)c3C)C2)c1 (centres undefined)	–
COc1cc(C(=O)N2CCc3c([nH]c4ccccc34)C2c2ccc(F)cc2)cc(OC)c1OC (centres undefined)	4.47µM
COc1cccc(C2CCN(Cc3cn(-c4ccccc4)nn3)C2)c1OC (centres undefined)	13µM
CC(C)(C)NC(=O)N1CCCN(C(=O)C2CC2)C(c2ccccc2)CC(=O)NCC1 (centres undefined)	–
CC(C)CC1=NS(=O)(=O)c2cc(NC(=O)C3CC3)ccc2N1c1ccccc1	2µM
CCN1CCN(c2cc(C)c3cc(NC(=O)/C=C/c4cccc(Cl)c4)ccc3n2)CC1	3.2µM
CC(C)NC(=O)C[C@@H]1C[C@H]2O[C@H](CNC(=O)Nc3ccc(F)cc3)[C@@H](O)[C@H]2O1	–
COc1ccc(-c2nc(-c3nnn4c3COC(c3ccccc3Cl)C4)no2)cc1F (centres undefined)	–
CCc1ccccc1Nc1nn2c(=O)c3ccc(C(=O)NCCCOC(C)C)cc3nc2s1	11µM
Cc1cc(C)cc(NC(=O)C2CCCN2S(=O)(=O)c2ccc3nc(-c4ccccc4)[nH]c3c2)c1 (centres undefined)	–
CC(C)c1nc2c(c(-c3ccc(O)cc3)n1)CCN(Cc1ccc(C(F)(F)F)cc1)CC2	1.78µM
Cc1oc(-c2ccccc2F)nc1Cn1c(SCc2ccccc2F)nc2ccncc21	–
COCC(NC(=O)c1cc(S(N)(=O)=O)ccc1F)c1ccnn1C (centres undefined)	–
O=C(NC1CCCC1)c1ccc2nnc(-c3cncc(Cl)c3)n2c1	–
O=C(N[C@@H]1CN(CC2CC2)C[C@H]1CO)c1ccccc1	–
CCOC(=O)C1CCN(CCC(=O)Nc2ccc(OC)cc2)CC1	–
O=C(c1ccc(F)cc1)n1nc(-c2ccccc2)nc1NCc1ccco1	–
CCO[C@H]1CN(C(=O)c2cccc(-c3cccc(F)c3)c2)C[C@@H]1O	–
O=C1OCCN1C1CCN(Cc2ccccc2)CC1	–
COc1ccc(C2=NOC3(CCN(Cc4ccc(F)cc4)C3)C2)cc1 (centres undefined)	4µM
O=C(NCC1CCOCC1)c1c[nH]c2ccccc12	–
O=C(N[C@@H]1CCOC[C@H]1OCc1cscn1)c1ccc(N2CCCC2=O)cc1	–
COc1ccc(CN2CCC3(CC2)CNc2ccccc2[S+](=O)([O-])N3)cc1	–
CCN(C(=O)C(Cc1ccccc1)NS(=O)(=O)c1cccc2nsnc12)c1ccccc1 (centres undefined)	–
SMILES	Pf Dd2 inh
O=C(C1CCCC1)N1CC2(CCCN2C2COC2)Cc2ccccc21 (centres undefined)	8.9µM
Cc1ccc(CN2CCCc3nc(C)nc(-c4ccc(O)cc4)c3C2)cc1	2.82µM
CC(C)C1c2nccn2CCCN1C(=O)CN1CCCC1=O (centres undefined)	–
CC(=O)N[C@@H]1CN(Cc2cccc(C#N)c2)C[C@H]1CO	–
CCC(C)n1c(C(C)NC(=O)OCc2ccccc2)nc2cccnc21 (centres undefined)	–
COc1ccc(NCc2cc3cc4c(cc3n(CC(=O)Nc3cc(C)cc(C)c3)c2=O)OCO4)cc1	–
Cc1cc(S(=O)(=O)N2CCCC(Cn3c(C)nc4cccnc43)C2)ccc1Cl (centres undefined)	–
COc1ccccc1-c1cc(C(=O)N2CCOCC2)nn2cccc12	–
COc1cc(C(=O)N2CCN(CCc3ccncc3)CC2)cc(OC)c1OC	–
O=C(Cc1ccsc1)Nc1cccc(-c2nnc3n2CCCC3)c1	8.91µM
O=C(CC1CCCN(c2cnn(CC3CC3)c(=O)c2)C1)NCc1ccncc1 (centres undefined)	–
CC1(C)CN(C(=O)Cn2cc(C(F)(F)F)ccc2=O)C[C@]1(C)O	–
Cc1ncc(C(=O)N2CCOCC2CC(=O)N2CCCC2)c(-c2ccccc2)n1 (centres undefined)	–
COc1cccc(C2C(C(=O)Nc3ccccc3)=C(C)Nc3nnnn32)c1OC (centres undefined)	–
Cc1ccc(Cl)cc1NC(=O)c1cnn2c(C(F)F)cc(-c3ccccc3)nc12	–
CCOC(=O)c1cnc2ccc(Cl)cc2c1Nc1ccc(N2CCOCC2)cc1	8.91µM
CCOc1ccc(CN2C(=O)c3ccccc3Sc3ccc(C(=O)NCCCN4CCOCC4)cc32)cc1	–
CCCN1CCN(CCCNC(=O)Cn2nc(C)n3c(cc4c(OC)cccc43)c2=O)CC1	–
O=C(c1cc2c(Cl)nc3ccccc3c2s1)N1CCCCC1	–
CN(CC[C@H]1CN(C(=O)c2ccnc(Cl)c2)CC[C@H]1CC(=O)O)c1ccccc1	–
COc1ccc(CNC(=O)c2ccc3c(Cl)c4c(nc3c2)CCCC4)c(OC)c1	–
